# Measured values as given in publication PMC12820563, “FoxP3 forms a head-to-head dimer in vivo and stabilizes its multimerization on adjacent microsatellites”.
# Whole data set: some 16,000 sequences, median “rpm ratio (pull-down/input)” near 0.5, cut for the highest 2% near 5.5. Shown is part of a subset that was picked to be rich in the highest values.
# Target: T1, MBP-FoxP3dN (Mus musculus, UniProt Q99JB6 188-423)
# T1 sequence: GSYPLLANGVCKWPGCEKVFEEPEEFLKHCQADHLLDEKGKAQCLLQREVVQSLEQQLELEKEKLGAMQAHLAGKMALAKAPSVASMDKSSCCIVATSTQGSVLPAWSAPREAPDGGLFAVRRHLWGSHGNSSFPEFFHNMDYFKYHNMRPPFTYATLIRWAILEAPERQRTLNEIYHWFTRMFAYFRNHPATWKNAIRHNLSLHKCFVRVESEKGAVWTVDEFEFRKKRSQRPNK
# Assay: PD-seq (MBP pull-down with sequencing); 20 mM Tris-HCl pH 7.5, 100 mM NaCl, 1.5 mM MgCl2, 0.4 uM protein, 0.1 uM dsDNA library, 30 min, room temperature, amylose pull-down; high values mean tight binding
# Conditions: protein: recombinant; tags: His6-MBP; chain copies: 2; dsDNA, one strand shown
# In short: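 Binding is the reads-per-million enrichment of pull-down relative to input, pooled across replicates. For this, 0.4 µM His6-MBP-tagged mouse FoxP3 or FoxP1 fragment lacking the N-terminus, made in E. coli, was incubated with 0.1 µM Klenow-filled double-stranded degenerate DNA library for 30 min at room temperature in Tris pH 7.5 buffer with NaCl and MgCl2. Complexes bound to amylose resin were washed three times before proteinase K released the DNA for PCR barcoding and Illumina sequencing.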
row,Sequence,binding signal
1,GATGATTGTTCTCCCAGCTGATGAATTGCATTGTTCGAGTAAACAAATTTTCCTAATCTTTCTGTTCAAGCGCCATCTAC,4.05 RPM ratio (pull-down/input)
2,GATGATTGTTCTCCCAGCTGATGAATTTGCTTATTCGAGTAAACAAATTTTCCTAATCTTTCTGTTCAAGCGCCATCTAC,6.84 RPM ratio (pull-down/input)
3,GATGATTGTTCTCCCAGCTGATGAATTTAGCCCATCGAGTAAACAAATTTTCCTAATCTTTCTGTTCAAGCGCCATCTAC,1.28 RPM ratio (pull-down/input)
4,GATGATTGTTCTCCCAGCTGATGAATTTGGCGACTCGAGTAAACAAATTTTCCTAATCTTTCTGTTCAAGCGCCATCTAC,1.79 RPM ratio (pull-down/input)
5,GATGATTGTTCTCCCAGCTGATGAATTTGCATTCTCGAGTAAACAAATTTTCCTAATCTTTCTGTTCAAGCGCCATCTAC,6.29 RPM ratio (pull-down/input)
6,GATGATTGTTCTCCCAGCTGATGAATTATAGCCGTCGAGTAAACAAATTTTCCTAATCTTTCTGTTCAAGCGCCATCTAC,0.504 RPM ratio (pull-down/input)
7,GATGATTGTTCTCCCAGCTGATGAATTAATTTGCTCGAGTAAACAAATTTTCCTAATCTTTCTGTTCAAGCGCCATCTAC,3.03 RPM ratio (pull-down/input)
8,GATGATTGTTCTCCCAGCTGATGAATTGGGAATTTCGAGTAAACAAATTTTCCTAATCTTTCTGTTCAAGCGCCATCTAC,1.3 RPM ratio (pull-down/input)
9,GATGATTGTTCTCCCAGCTGATGAATTATTTTGGTCGAGTAAACAAATTTTCCTAATCTTTCTGTTCAAGCGCCATCTAC,0.995 RPM ratio (pull-down/input)
10,GATGATTGTTCTCCCAGCTGATGAATTATTTCTTTCGAGTAAACAAATTTTCCTAATCTTTCTGTTCAAGCGCCATCTAC,0.419 RPM ratio (pull-down/input)
11,GATGATTGTTCTCCCAGCTGATGAATTGTTGTGATCGAGTAAACAAATTTTCCTAATCTTTCTGTTCAAGCGCCATCTAC,6.31 RPM ratio (pull-down/input)
12,GATGATTGTTCTCCCAGCTGATGAATTTATGAATTCGAGTAAACAAATTTTCCTAATCTTTCTGTTCAAGCGCCATCTAC,0.946 RPM ratio (pull-down/input)
13,GATGATTGTTCTCCCAGCTGATGAATTATTTTACTCGAGTAAACAAATTTTCCTAATCTTTCTGTTCAAGCGCCATCTAC,0.529 RPM ratio (pull-down/input)
14,GATGATTGTTCTCCCAGCTGATGAATTATTCAGATCGAGTAAACAAATTTTCCTAATCTTTCTGTTCAAGCGCCATCTAC,0.24 RPM ratio (pull-down/input)
15,GATGATTGTTCTCCCAGCTGATGAATTCTGTTTTTCGAGTAAACAAATTTTCCTAATCTTTCTGTTCAAGCGCCATCTAC,5.51 RPM ratio (pull-down/input)
16,GATGATTGTTCTCCCAGCTGATGAATTTTGCGTCTCGAGTAAACAAATTTTCCTAATCTTTCTGTTCAAGCGCCATCTAC,5.4 RPM ratio (pull-down/input)
17,GATGATTGTTCTCCCAGCTGATGAATTTGAGTAGTCGAGTAAACAAATTTTCCTAATCTTTCTGTTCAAGCGCCATCTAC,0.778 RPM ratio (pull-down/input)
18,GATGATTGTTCTCCCAGCTGATGAATTTACGCACTCGAGTAAACAAATTTTCCTAATCTTTCTGTTCAAGCGCCATCTAC,0.784 RPM ratio (pull-down/input)
19,GATGATTGTTCTCCCAGCTGATGAATTAGTGAATTCGAGTAAACAAATTTTCCTAATCTTTCTGTTCAAGCGCCATCTAC,0.976 RPM ratio (pull-down/input)
20,GATGATTGTTCTCCCAGCTGATGAATTAGGTTGGTCGAGTAAACAAATTTTCCTAATCTTTCTGTTCAAGCGCCATCTAC,1.62 RPM ratio (pull-down/input)
21,GATGATTGTTCTCCCAGCTGATGAATTAATAGAGTCGAGTAAACAAATTTTCCTAATCTTTCTGTTCAAGCGCCATCTAC,0.294 RPM ratio (pull-down/input)

row,Sequence,binding signal
1,GATGATTGTTCTCCCAGCTGATGAATTGGAACTCTCGAGTAAACAAATTTTCCTAATCTTTCTGTTCAAGCGCCATCTAC,0.343 RPM ratio (pull-down/input)
2,GATGATTGTTCTCCCAGCTGATGAATTTAGTTGTTCGAGTAAACAAATTTTCCTAATCTTTCTGTTCAAGCGCCATCTAC,5.93 RPM ratio (pull-down/input)
3,GATGATTGTTCTCCCAGCTGATGAATTGCAAGCGTCGAGTAAACAAATTTTCCTAATCTTTCTGTTCAAGCGCCATCTAC,0.974 RPM ratio (pull-down/input)
4,GATGATTGTTCTCCCAGCTGATGAATTAGATGTGTCGAGTAAACAAATTTTCCTAATCTTTCTGTTCAAGCGCCATCTAC,2.71 RPM ratio (pull-down/input)
5,GATGATTGTTCTCCCAGCTGATGAATTTGCGTATTCGAGTAAACAAATTTTCCTAATCTTTCTGTTCAAGCGCCATCTAC,4.16 RPM ratio (pull-down/input)
6,GATGATTGTTCTCCCAGCTGATGAATTGGATGGCTCGAGTAAACAAATTTTCCTAATCTTTCTGTTCAAGCGCCATCTAC,0.46 RPM ratio (pull-down/input)
7,GATGATTGTTCTCCCAGCTGATGAATTTGTTATTTCGAGTAAACAAATTTTCCTAATCTTTCTGTTCAAGCGCCATCTAC,7.62 RPM ratio (pull-down/input)
8,GATGATTGTTCTCCCAGCTGATGAATTTTTTATGTCGAGTAAACAAATTTTCCTAATCTTTCTGTTCAAGCGCCATCTAC,0.31 RPM ratio (pull-down/input)
9,GATGATTGTTCTCCCAGCTGATGAATTGACCGAATCGAGTAAACAAATTTTCCTAATCTTTCTGTTCAAGCGCCATCTAC,0.227 RPM ratio (pull-down/input)
10,GATGATTGTTCTCCCAGCTGATGAATTTCACGGCTCGAGTAAACAAATTTTCCTAATCTTTCTGTTCAAGCGCCATCTAC,0.24 RPM ratio (pull-down/input)
11,GATGATTGTTCTCCCAGCTGATGAATTCGCGCCATCGAGTAAACAAATTTTCCTAATCTTTCTGTTCAAGCGCCATCTAC,2.63 RPM ratio (pull-down/input)
12,GATGATTGTTCTCCCAGCTGATGAATTTTACGCCTCGAGTAAACAAATTTTCCTAATCTTTCTGTTCAAGCGCCATCTAC,0.506 RPM ratio (pull-down/input)
13,GATGATTGTTCTCCCAGCTGATGAATTATGTTAGTCGAGTAAACAAATTTTCCTAATCTTTCTGTTCAAGCGCCATCTAC,5.81 RPM ratio (pull-down/input)
14,GATGATTGTTCTCCCAGCTGATGAATTACCGCATTCGAGTAAACAAATTTTCCTAATCTTTCTGTTCAAGCGCCATCTAC,5.89 RPM ratio (pull-down/input)
15,GATGATTGTTCTCCCAGCTGATGAATTTATTGTGTCGAGTAAACAAATTTTCCTAATCTTTCTGTTCAAGCGCCATCTAC,6.95 RPM ratio (pull-down/input)
16,GATGATTGTTCTCCCAGCTGATGAATTCGCAATTTCGAGTAAACAAATTTTCCTAATCTTTCTGTTCAAGCGCCATCTAC,1.92 RPM ratio (pull-down/input)
17,GATGATTGTTCTCCCAGCTGATGAATTATTGCGATCGAGTAAACAAATTTTCCTAATCTTTCTGTTCAAGCGCCATCTAC,1.08 RPM ratio (pull-down/input)
18,GATGATTGTTCTCCCAGCTGATGAATTCTGTATTTCGAGTAAACAAATTTTCCTAATCTTTCTGTTCAAGCGCCATCTAC,4.09 RPM ratio (pull-down/input)
19,GATGATTGTTCTCCCAGCTGATGAATTAGTCGGATCGAGTAAACAAATTTTCCTAATCTTTCTGTTCAAGCGCCATCTAC,0.297 RPM ratio (pull-down/input)
20,GATGATTGTTCTCCCAGCTGATGAATTGGTTACCTCGAGTAAACAAATTTTCCTAATCTTTCTGTTCAAGCGCCATCTAC,0.673 RPM ratio (pull-down/input)
21,GATGATTGTTCTCCCAGCTGATGAATTTTTGTATTCGAGTAAACAAATTTTCCTAATCTTTCTGTTCAAGCGCCATCTAC,2.57 RPM ratio (pull-down/input)

row,Sequence,binding signal
1,GATGATTGTTCTCCCAGCTGATGAATTGTGCTGTTCGAGTAAACAAATTTTCCTAATCTTTCTGTTCAAGCGCCATCTAC,3.6 RPM ratio (pull-down/input)
2,GATGATTGTTCTCCCAGCTGATGAATTGTTATATTCGAGTAAACAAATTTTCCTAATCTTTCTGTTCAAGCGCCATCTAC,1.27 RPM ratio (pull-down/input)
3,GATGATTGTTCTCCCAGCTGATGAATTGTAGGCGTCGAGTAAACAAATTTTCCTAATCTTTCTGTTCAAGCGCCATCTAC,0.778 RPM ratio (pull-down/input)
4,GATGATTGTTCTCCCAGCTGATGAATTCCGCAATTCGAGTAAACAAATTTTCCTAATCTTTCTGTTCAAGCGCCATCTAC,4.91 RPM ratio (pull-down/input)
5,GATGATTGTTCTCCCAGCTGATGAATTGTTTGTGTCGAGTAAACAAATTTTCCTAATCTTTCTGTTCAAGCGCCATCTAC,8.22 RPM ratio (pull-down/input)
6,GATGATTGTTCTCCCAGCTGATGAATTGCATGATTCGAGTAAACAAATTTTCCTAATCTTTCTGTTCAAGCGCCATCTAC,1.35 RPM ratio (pull-down/input)
7,GATGATTGTTCTCCCAGCTGATGAATTGTTTTGCTCGAGTAAACAAATTTTCCTAATCTTTCTGTTCAAGCGCCATCTAC,3.65 RPM ratio (pull-down/input)
8,GATGATTGTTCTCCCAGCTGATGAATTCTATACATCGAGTAAACAAATTTTCCTAATCTTTCTGTTCAAGCGCCATCTAC,0.559 RPM ratio (pull-down/input)
9,GATGATTGTTCTCCCAGCTGATGAATTCGGATGGTCGAGTAAACAAATTTTCCTAATCTTTCTGTTCAAGCGCCATCTAC,0.433 RPM ratio (pull-down/input)
10,GATGATTGTTCTCCCAGCTGATGAATTCAGATGTTCGAGTAAACAAATTTTCCTAATCTTTCTGTTCAAGCGCCATCTAC,1.06 RPM ratio (pull-down/input)
11,GATGATTGTTCTCCCAGCTGATGAATTGACTCCCTCGAGTAAACAAATTTTCCTAATCTTTCTGTTCAAGCGCCATCTAC,0.386 RPM ratio (pull-down/input)
12,GATGATTGTTCTCCCAGCTGATGAATTCGAACTTTCGAGTAAACAAATTTTCCTAATCTTTCTGTTCAAGCGCCATCTAC,0.271 RPM ratio (pull-down/input)
13,GATGATTGTTCTCCCAGCTGATGAATTTGACGAGTCGAGTAAACAAATTTTCCTAATCTTTCTGTTCAAGCGCCATCTAC,0.235 RPM ratio (pull-down/input)
14,GATGATTGTTCTCCCAGCTGATGAATTCTTCTGCTCGAGTAAACAAATTTTCCTAATCTTTCTGTTCAAGCGCCATCTAC,0.236 RPM ratio (pull-down/input)
15,GATGATTGTTCTCCCAGCTGATGAATTTGTGGTGTCGAGTAAACAAATTTTCCTAATCTTTCTGTTCAAGCGCCATCTAC,6.2 RPM ratio (pull-down/input)
16,GATGATTGTTCTCCCAGCTGATGAATTACTCATCTCGAGTAAACAAATTTTCCTAATCTTTCTGTTCAAGCGCCATCTAC,0.431 RPM ratio (pull-down/input)
17,GATGATTGTTCTCCCAGCTGATGAATTTTTGTAGTCGAGTAAACAAATTTTCCTAATCTTTCTGTTCAAGCGCCATCTAC,0.53 RPM ratio (pull-down/input)
18,GATGATTGTTCTCCCAGCTGATGAATTTTTGCCTTCGAGTAAACAAATTTTCCTAATCTTTCTGTTCAAGCGCCATCTAC,2.86 RPM ratio (pull-down/input)
19,GATGATTGTTCTCCCAGCTGATGAATTATGCGTGTCGAGTAAACAAATTTTCCTAATCTTTCTGTTCAAGCGCCATCTAC,5.88 RPM ratio (pull-down/input)
20,GATGATTGTTCTCCCAGCTGATGAATTTGTTATCTCGAGTAAACAAATTTTCCTAATCTTTCTGTTCAAGCGCCATCTAC,7.03 RPM ratio (pull-down/input)
21,GATGATTGTTCTCCCAGCTGATGAATTCGTGTATTCGAGTAAACAAATTTTCCTAATCTTTCTGTTCAAGCGCCATCTAC,2.95 RPM ratio (pull-down/input)
